AmpC inh no detg: qHTS Inhibitors of AmpC Beta-Lactamase (assay without detergent). P00811. AmpC nitrocefin hydrolysis, absorbance 480 nm, 0.0001% Triton. Potency, µM (doses to about 57.1 µM), inactives show top-dose activity change, negative = inhibition, actives largely listed as inhibitors. actives 0.52% (n = 330,000). AID 485341, 2010;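 further: plate controls were no compound for no effect and no enzyme for full effect; nearly all actives have a fitted effect of over 20% in size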
Target sequence (P00811 whole entry, looked up): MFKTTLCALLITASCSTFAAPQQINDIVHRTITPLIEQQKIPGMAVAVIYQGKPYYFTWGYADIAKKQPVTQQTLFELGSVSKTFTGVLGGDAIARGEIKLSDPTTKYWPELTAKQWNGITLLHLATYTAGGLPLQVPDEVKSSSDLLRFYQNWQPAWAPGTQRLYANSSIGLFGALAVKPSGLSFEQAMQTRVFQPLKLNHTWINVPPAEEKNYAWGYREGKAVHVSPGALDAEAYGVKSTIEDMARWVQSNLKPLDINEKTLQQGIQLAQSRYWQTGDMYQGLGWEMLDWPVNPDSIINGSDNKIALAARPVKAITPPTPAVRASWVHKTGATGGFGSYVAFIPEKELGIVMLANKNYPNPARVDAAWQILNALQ
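20 mM phosphate pH 7.0 + 0.01% (detergent screen) or 0.0001% Triton X-100; 5.3 nM AmpC reagent; cpd preinc 15 min RT; nitrocefin (800 uM stock) to start; A480 q20 s × 4 min; Activity was normalised to no-enzyme and no-compound control wells.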
AmpC inh detg: qHTS Inhibitors of AmpC Beta-Lactamase (assay with detergent) | AmpC hydrolysis of nitrocefin, absorbance 480 nm, 0.01% Triton | Potency, µM (top dose mostly 114 µM), for the others: at the highest dose activity change, negative = inhibition, actives largely listed as inhibitors | actives 0.041% (n = 370,000);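 further: 0% = no-compound wells and -100% = no-enzyme wells; nearly all actives have a fitted effect of over 25% in size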
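20 mM phosphate pH 7.0 + 0.01% (detergent screen) or 0.0001% Triton X-100; 5.3 nM AmpC reagent; cpd preinc 15 min RT; nitrocefin (800 uM stock) to start; A480 q20 s × 4 min; Activity was normalised to no-enzyme and no-compound control wells.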
Marburg entry inh: qHTS for inhibitors of binding or entry into cells for Marburg Virus. Potency, µM (series often up to 37.8 µM), inactives show at the top dose activity change, negative = inhibition, hits mostly inhibitors. actives 1.8% (n = 300,000). Marburg virus pseudotyped entry inhibition, cell reporter; calls by dose curve; tested in HEK293 cells
AMA1-RON2 inh: qHTS for Inhibitors of AMA1-RON; Towards Development of Antimalarial Drug Lead: Primary Screen; Plasmodium falciparum AMA1 (3D7) - RON2 peptide interaction; Potency, µM (highest dose often 58.2 µM), for the others: at the top dose activity change, negative = inhibition, usual class: inhibitors; AlphaScreen AMA1-biotinylated RON2 peptide binding; actives 0.2% (n = 360,000);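 further: 0% = vehicle wells and -100% = peptide control; nearly all actives have a fitted effect of over 45% in size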
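AMA1 (3D7) with his tag at 25 nM final met compounds first, then biotinylated RON2 peptide at 25 nM; detection used donor plus acceptor beads, 10 µg/mL apiece, read by AlphaScreen after 30 min at room temperature.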
Lassa entry inh: qHTS for Inhibitors of binding or entry into cells for Lassa Virus | Lassa virus pseudotype entry inhibition, cell reporter | Potency, µM (top dose mostly 37.9 µM), for the others: at the top dose activity change, negative = inhibition, hits mostly inhibitors | actives 1.2% (n = 300,000) | AID 540256, 2011; calls by dose curve; tested in HEK293 cells; further: nearly all actives have a fitted effect of over 50% in size
* marks the source's active call; other numbers are inactive results; ? = inconclusive; . = no result shown; [ ] = remark or other dose. This is a sample that favours compounds with a hit; in the whole collection about 2.3% have one here. Unless noted, the call rests on the fitted dose curve; in most records, active means well fitted curve in the direction sought with a large enough effect; inconclusive means small, poorly fitted or top-dose-only effect, or another doubt; inactive means no such curve, though single readings can be large; an effect the other way counts as inactive or inconclusive. Unless noted, on the % scale 0 is the no-effect control and ±100 the full control effect; potency means the concentration at half of the fitted maximal effect.

SMILES | AmpC inh no detg | AmpC inh detg | Marburg entry inh | AMA1-RON2 inh | Lassa entry inh
C/C(CCN1CCc2nc(-c3ccccc3)c(-c3ccccc3)cc2C1)=N\OC[C@@H](O)[C@H]1O[C@@H]2OC(C)(C)O[C@@H]2[C@H]1O | . | . | 26%[14.2 µM] | . | .
CCc1nc2ccccc2c(C(=O)OCC(=O)Nc2cccc(S(=O)(=O)NC3=NCCCCC3)c2)c1C | 48% | 0% | ? | 16% | 22µM*
CCOC(=O)C1CCCN(C(=O)c2ccc3c(c2)N(Cc2ccc(Cl)cc2)C(=O)c2ccccc2S3=O)C1 (configuration not stated) | . | -14% | 5%[46.1 µM] | . | -2%[46.1 µM]
Cc1ccc(OCCCCN2CCCCC2)c(C)c1 | -6% | ? | . | 9% | .
CC(C)(C)NCC(O)C1=C(Cl)CCCC1 (configuration not stated) | . | . | 15% | . | .
COc1ccc(OC)c(N2C(=O)/C(=C/c3ccco3)C(=O)NC2=S)c1 | 18µM* | 50µM* | 10µM* | ? | -8%
NS(=O)(=O)c1ccc(NC(=S)Nc2ccn(Cc3cccc4ccccc34)n2)cc1 | -54% | 0% | 6.3µM* | 41% | 3.5µM*
COc1ccc(CN(C(=O)c2cccs2)C(C(=O)NC2CCCCC2)c2ccc3ncccc3c2)cc1 (configuration not stated) | 86% | -9% | 2% | -5% | -3%
Cc1cccc(C(=O)NCCc2nc3ccccc3n2CCC(C)C)c1 | . | 18% | ? | . | -22%[46.1 µM]
CCOc1ccc(NC(=S)N(CCc2c(C)[nH]c3ccc(C)cc23)Cc2ccncc2)cc1 | 69% | -12% | 2.3µM* | 3% | -9%
COC(=O)CSC1=C(C#N)C(c2ccc(C)o2)CC(=O)N1 (configuration not stated) | 0% | -2% | 1.8µM* | 1% | ?
O=C(N/N=C/c1ccc[nH]1)c1cc2ccccc2cc1O | 14µM* | -7% | 23%[46.1 µM] | 91% | -28%[46.1 µM]
CCOc1ccc(-c2cc(CCCC(=O)Nc3cccc(OC)c3)no2)cc1 | -35% | ? | ? | -4% | 0.82µM*
COc1ccccc1NS(=O)(=O)c1cc(N)ccc1N1CCOCC1 | -2% | . | 1% | -3% | 23%
Cc1ccc(N2CC3=C(C2=O)C(c2ccc(Br)cc2)NC(=O)N3C)cc1 (configuration not stated) | . | -1% | -7%[46.1 µM] | . | -2%[46.1 µM]
Cc1ccc(Cn2cc(C(=O)c3ccc(C)cc3)c(=O)c3ccc(C)nc32)cc1 | . | 17% | ? | . | -5%[46.1 µM]
COc1ccc(OC)c(-c2csc(NC(=O)Cc3ccccc3OC)n2)c1 | -26% | -6% | ? | ? | 7.9µM*
Cc1cccc(C)c1OC[C@H](O)CNS(=O)(=O)c1ccccc1C(=O)N1CCOCC1 | . | . | 12%[46.1 µM] | . | .
C=C(C)COc1ccc(-c2[nH]ncc2-c2ccc(OC)c(OC)c2)c(O)c1 | -32% | 1% | 1.6µM* | -11% | 1.3µM*
Cc1ccc(-c2nnc(Nc3ccccc3)o2)cc1 | -23% | 5% | 1.6µM* | -1% | ?
O=S(=O)(Nc1cccc2cccnc12)c1ccccc1 | -39% | 2% | ? | 43% | ?
CCCCNS(=O)(=O)c1ccc(NC(=O)C(Sc2ccccc2)c2ccccc2)cc1 (configuration not stated) | -32% | -11% | ? | -15% | 9.2µM*
CCN(CC)c1ccc(N=Cc2c(O)n(CCc3ccc(OC)c(OC)c3)c(=O)[nH]c2=O)cc1 | -27% | 0% | 2.8µM* | -12%[2.32 µM] | ?
O=[N+]([O-])c1cccc(C=NN2CCCCCC2)c1 | . | . | 3% | 18µM* | 17%
CC(=O)OCCCNc1cc(SCc2ccco2)c2nonc2c1[N+](=O)[O-] | -18% | -9% | 13µM* | -11% | ?
SMILES | AmpC inh no detg | AmpC inh detg | Marburg entry inh | AMA1-RON2 inh | Lassa entry inh
C=CCn1cc(C(=O)NCc2ccc3c(c2)OCO3)c(=O)c2cc(S(=O)(=O)N(CC)CC)ccc21 | 84% | 0% | ? | 5% | 0.71µM*
Cc1nc(N2CCN(C(=O)c3ccco3)CC2)c2c3c(sc2n1)CCCC3 | 94% | -3% | ? | -11% | -56%
Cc1nn(-c2ccccc2)c(C)c1/C=N/n1c(-c2ccc(C(C)(C)C)cc2)n[nH]c1=S | -32% | -1% | -26% | -7% | 0.11µM*
Cc1nn(-c2ccccc2)c(Cl)c1C(=O)NC1CCCCC1 | 10% | 3% | -2%[46.1 µM] | -17% | -13%
O=C(/C(=C/c1ccc(Cl)cc1)c1nc2ccccc2[nH]1)c1ccccc1 | -25% | 10% | ? | 65% | 4.1µM*
CSc1cccc(NC(=O)c2ccc3c(c2)c(C)c(C)n3Cc2ccc(F)cc2)c1 | . | -9% | . | . | -15%[46.1 µM]
O=C(NCC(c1ccco1)S(=O)(=O)c1cccs1)c1ccc(Cl)cc1 (configuration not stated) | . | 1% | . | . | -4%[46.1 µM]
COc1ccccc1/C=N\Nc1ccccc1[N+](=O)[O-] | -10% | -2% | ? | ? | ?
COc1ccc(NC(=O)c2csc(Cc3ccc(Cl)cc3)n2)cc1 | -16% | -1% | . | -8% | .
CC(C)c1ccc(C(=O)NC(=S)Nc2ccc3[nH]c(=O)[nH]c3c2)cc1 | 8.9µM* | 1% | ? | 29% | -12%[46.1 µM]
CN(C)CCNc1ncnc2c1sc1nc(N3CCOCC3)c3c(c12)CC(C)(C)SC3 | 59% | -1% | 15µM* | ? | ?
CC(=O)OC[C@H]1O[C@H](C#Cc2ccccc2)C=C[C@H]1O | . | . | -3%[14.2 µM] | . | .
COc1ccc2sc(N(Cc3cccnc3)C(=O)C3COc4ccccc4O3)nc2c1 (configuration not stated) | . | 1% | . | . | 2%[46.1 µM]
O=S1(=O)C=C(SCc2ccc(Cl)c(Cl)c2)Nc2ccccc21 | 18µM* | 1% | ? | 0% | ?
COC(=O)[C@@]1(Cc2ccc(F)cc2)[C@H]2c3cc(C(=O)N(C)C)n(CCF)c3C[C@H]2CN1C(=O)c1ccccc1 | . | . | . | 0% | .
CCc1cc(=O)oc2cc3occ(-c4ccc(OC)c(F)c4)c3cc12 | -15% | 4% | ? | 4% | 5µM*
CCOC(=O)C1(CCOc2ccccc2)CCN(Cc2ccc(OC)c(O)c2)CC1 | 34% | -7% | . | -2% | .
Cc1cccc(NC(=O)C2C3CCC4C(CCC32)C4(Cl)Cl)c1 (configuration not stated) | 32µM* | -1% | 0% | -4% | -24%
CCc1ccc(C(=O)Nc2nc(C)cs2)s1 | -26% | -2% | ? | 0% | 1.3µM*
Cc1ccc(C)c(-n2nnnc2Sc2nnnn2-c2ccccc2)c1 | -21% | -17% | 15µM* | -2% | ?
CC(C)C(=O)NC(=O)[C@@H]1CCCN1C(=O)C=Cc1ccccc1 | . | . | 1%[14.2 µM] | . | .
Cc1ccccc1CN(C)Cc1cc(=O)oc2c(C)c(C)ccc12 | -13% | -1% | 4µM* | -5% | 2.8µM*

Screening results from PubChem BioAssay.
